Assay results: PubChem BioAssay (Tox21)
Results filed as inconclusive are left out. Unmarked numbers belong to inactive results. The source made the active and inactive calls. Calls follow the shape of the full dose curve.

These compounds were tested against Peroxisome proliferator-activated receptor delta (Homo sapiens) (UniProt Q03181) (assay: qHTS assay to identify small molecule agonists of the peroxisome proliferator-activated receptor delta (PPARd) signaling pathway (AID 743212)). Settings: HEK293H PPARd-UAS-bla, beta-lactamase FRET ratio, 17 h; series mostly up to 62.6 µM; activation: at the top concentration.
Sequence of Peroxisome proliferator-activated receptor delta (Homo sapiens) (Q03181 whole entry, looked up): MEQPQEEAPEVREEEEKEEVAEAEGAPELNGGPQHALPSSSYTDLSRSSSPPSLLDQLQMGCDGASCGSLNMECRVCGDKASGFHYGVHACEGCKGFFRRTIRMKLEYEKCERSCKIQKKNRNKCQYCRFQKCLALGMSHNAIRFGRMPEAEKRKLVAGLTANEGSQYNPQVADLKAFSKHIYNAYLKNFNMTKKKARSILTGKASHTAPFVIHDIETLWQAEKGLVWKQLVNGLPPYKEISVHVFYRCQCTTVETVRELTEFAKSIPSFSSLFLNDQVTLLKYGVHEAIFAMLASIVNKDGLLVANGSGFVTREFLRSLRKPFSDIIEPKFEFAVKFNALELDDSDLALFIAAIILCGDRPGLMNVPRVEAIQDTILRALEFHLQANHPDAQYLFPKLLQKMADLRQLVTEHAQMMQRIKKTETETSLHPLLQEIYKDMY
From the text: U.S. Tox21 Program National Center for Advancing Translational Sciences [NCATS] NIH Chemical Genomics Center [NCGC] U.S. Environmental Protection Agency [EPA] National Institutes of Environmental Health Sciences [NIEHS] National Toxicology Program [NTP] U.S. Food and Drug Administration [FDA] Tox21 Assay Overview: The peroxisome proliferator-activated receptors (PPARs) are lipid-activated transcription factors of the nuclear receptor superfamily with three distinct subtypes namely PPAR alpha, PPAR delta (PPARd) and PPAR gamma. All these subtypes heterodimerizes with Retinoid X receptor (RXR) and have different physiological functions. […] To identify the compounds that activate PPAR-delta signaling, GeneBLAzer PPAR delta UAS-bla HEK293H cell line (Invitrogen, Carlsbad, CA, USA) containing a beta-lactamase reporter gene under the control of an Upstream Activator Sequence (UAS) was used to screen the Tox21 compound library.
Tox21 Assay Protocol Summary: PPARd-bla cells were dispensed at 3000 cells/6uL/well in 1536-well black wall/clear bottom plates using a Multidrop Combi (Thermo Fisher Scientific, Waltham, MA) dispenser. After the assay plates were incubated at 37 C and 5% CO2 for 5 h, 23 nL of compounds dissolved in DMSO, positive controls or DMSO only was transferred to the assay plate by a Pintool station (Kalypsys, San Diego, CA). The assay plates were incubated at 37C for 17 h. After 1 uL of LiveBLAzerTM B/G FRET substrate was added using a Bioraptr Flying Reagent Dispenser (FRD) workstation (Beckman Coulter, Indianapolis, IN, USA), the plates were incubated at room temperature for 2 h, and fluorescence intensity was measured by an Envision plate reader (PerkinElmer, Shelton, CT).
% is scaled to controls: 0 for no effect and ±100 for the full control effect.

Row | Compound | activation | outcome
1 | CCCC[N+](CCCC)(CCCC)CCCC | -2.02% | –
2 | O=[N+]([O-])c1cc(Cl)c(Cl)cc1Cl | -2.39% | –
3 | O=C(NCNC(=O)NC1C(=O)NC(=O)N1CO)NC1C(=O)NC(=O)N1CO (stereo not given) | -0.789% | –
4 | CN1C(=O)CN=C(c2ccccc2)c2cc([N+](=O)[O-])ccc21 | 0.564% | –
5 | O=C1NC(=O)C(=O)C(=O)N1 | 3.55% [at 81.1 µM] | –
6 | CN(C)N | 1.33% | –
7 | C[N+]1(CCC(C(N)=O)(c2ccccc2)c2ccccc2)CCCCC1 | 0.302% | –
8 | CC(C)(C)N(NC(=O)c1ccc(Cl)cc1)C(=O)c1ccccc1 | 0.98% | –
9 | CCCC[N+]1(C)[C@@H]2CC(OC(=O)[C@H](CO)c3ccccc3)C[C@H]1[C@@H]1O[C@@H]12 (stereo not given in full) | 0.117% | –
10 | C=C(C)C(=O)OCCCCOC(=O)C(=C)C | 2.55% | –
11 | O=C=NC1CCCCC1 | 0.82% | –
12 | C=CCc1ccc(OC(=O)Cc2ccccc2)c(OC)c1 | 0.359% | –
13 | CC(C)c1ccc(NC(=O)N(C)C)cc1 | -0.999% | –
14 | CCCCCBr | 3.64% [at 81.1 µM] | –
15 | O=S(=O)(c1ccccc1)c1ccccc1 | 0.359% | –
16 | C[C@H]1O[C@H](OC2[C@@H](O)[C@@H](O)C(O)[C@H](O)[C@H]2O)[C@@H](N)C[C@@H]1N=C(N)C(=O)O (stereo not given in full) | -3.22% | –
17 | CC(C)CCON=O | -0.0368% | –
18 | CCCCC(CC)COC(=O)c1c(Br)c(Br)c(Br)c(Br)c1C(=O)OCC(CC)CCCC (stereo not given) | 8.15% | –
19 | C=CCSSCC=C | 2.55% | –
20 | FC(F)OC(F)(F)C(F)Cl (stereo not given) | 3.38% | –

Row | Compound | activation | outcome
21 | CCCCOC(=O)CCC(=O)OCCCC | -2.25% | –
22 | CCC1(CCC(C)C)C(=O)NC(=O)NC1=O | 11.9% [at 81.1 µM] | –
23 | OC[P+](CO)(CO)CO | 2.89% | –
24 | CCC1CCC(=O)O1 (stereo not given) | -3.12% [at 81.1 µM] | –
25 | CCCCCl | -0.882% [at 81.1 µM] | –
26 | CN(C)c1ccc(N=O)cc1 | -0.492% [at 81.1 µM] | –
27 | CC1(C)CC(=O)CC(C)(C)N1[O] | -4.03% | –
28 | CCCN(CCOc1c(Cl)cc(Cl)cc1Cl)C(=O)n1ccnc1 | 0.253% | –
29 | N#CC(C#N)=C(C#N)C#N | 1.58% [at 81.1 µM] | –
30 | O=C(Cc1ccccc1)c1ccccc1 | -0.615% | –
31 | c1ccc2sc(SNC3CCCCC3)nc2c1 | – | inactive
32 | Nc1c(Br)cc(Br)c2c1C(=O)c1ccccc1C2=O | -4.11% [at 29.1 µM] | –
33 | CCc1ccccc1N | 2.2% | –
34 | CCC[N+](CCC)(CCC)CCC | -0.0982% | –
35 | CCCSP(=S)(OCC)Oc1ccc(SC)cc1 (stereo not given) | 5.9% | –
36 | CCCCC(CC)CO[N+](=O)[O-] (stereo not given) | -0.093% | –
37 | O=C(N[C@H]1CN2CCC1CC2)c1ccc2c(c1)OCCO2 | 10.5% | –
38 | CON(C)C(=O)Nc1ccc(Cl)cc1 | 4.24% | –
39 | C[C@H](N)[C@H](O)c1ccc(O)c(O)c1 | 3.76% | –
40 | CCCCCCCCP(=O)(O)O | -3.3% | –
